The values that follow come from PubChem BioAssay (NCATS).

Assay [1] has as its target Cytochrome P450 1A2 (Homo sapiens) (UniProt P05177). Kind of assay: p450-cyp1a2 (AID 410; calls by dose curve;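 further: -100% = full effect of reference inhibitor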). The essentials:
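Luminescent readout of luciferin formed from Luciferin-ME by human CYP1A2; data normalized against complete inhibition by 57 uM furafylline. Enzyme 20nM, substrate 100uM at Km, 100mM KPO4 buffer, 60 min reaction at room temperature.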

The target in assay [2] is Glucocorticoid receptor (Homo sapiens) (UniProt P04150). In words: GR-GFP Redistribution (AID 450;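 active means compounds whose dose series gives a full or clear partial fitted curve of increased nuclear translocation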; further: potency means the concentration at half of the fitted maximal effect). Conditions: U2OS GR-GFP nuclear translocation, laser cytometry, 2 h.
Chain of Glucocorticoid receptor (Homo sapiens) (P04150 whole entry, looked up, the tested form may be a part): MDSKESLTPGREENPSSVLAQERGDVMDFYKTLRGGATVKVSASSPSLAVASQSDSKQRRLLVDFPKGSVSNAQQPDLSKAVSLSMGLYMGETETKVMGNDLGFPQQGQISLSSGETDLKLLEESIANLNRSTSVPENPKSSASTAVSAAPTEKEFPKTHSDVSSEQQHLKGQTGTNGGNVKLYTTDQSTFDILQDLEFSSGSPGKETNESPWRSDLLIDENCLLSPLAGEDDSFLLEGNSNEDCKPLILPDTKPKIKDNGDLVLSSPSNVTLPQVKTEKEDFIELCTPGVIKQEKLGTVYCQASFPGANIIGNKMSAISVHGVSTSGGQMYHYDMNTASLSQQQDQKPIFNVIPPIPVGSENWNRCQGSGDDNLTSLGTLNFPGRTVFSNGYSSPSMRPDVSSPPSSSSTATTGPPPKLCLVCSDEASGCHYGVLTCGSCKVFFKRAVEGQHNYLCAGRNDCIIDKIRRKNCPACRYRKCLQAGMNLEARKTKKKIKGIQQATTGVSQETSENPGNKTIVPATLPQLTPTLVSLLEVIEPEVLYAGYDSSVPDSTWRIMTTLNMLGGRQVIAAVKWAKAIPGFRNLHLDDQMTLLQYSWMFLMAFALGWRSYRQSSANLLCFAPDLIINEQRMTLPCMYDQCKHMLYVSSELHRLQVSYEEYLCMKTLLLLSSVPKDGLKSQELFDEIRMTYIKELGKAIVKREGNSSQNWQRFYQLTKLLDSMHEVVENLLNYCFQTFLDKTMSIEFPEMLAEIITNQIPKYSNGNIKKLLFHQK
Assay [3] has the same target. In words: GR-EFC Redistribution (AID 451; calls by dose curve; further: potency means the concentration at half of the fitted maximal effect). To be noted: CHO-K1 GR-EFC translocation, beta-gal luminescence, 2 h. The procedure, abridged: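 CHO-K1 cells stably expressing nuclear-localized β-gal enzyme acceptor and GR fused C-terminally to the enzyme donor fragment; ligand-driven nuclear translocation restores β-gal by complementation. Compounds titrated up to 46 uM final, 2 h at 37 °C; luminescence read.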

For assay [4], the target named is Mitogen-activated protein kinase 10 (Mus musculus) (UniProt Q61831). Kind of assay: JNK3 AlphaScreen Assay (AID 530; active means well fitted curve in either direction with a large enough effect, not every such curve was filed as active;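 further: kinase came from lysate of stimulated human HepG2 cells; signal reports phosphorylation of biotinylated GST-cJun 1-79 at Ser73 with 10 µM ATP; on the % scale 0 is the no-effect control and ±100 the full control effect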). The essentials: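 Inhibitors reduce antibody binding to phosphorylated biotin-cJun, lowering AlphaScreen luminescence. Lysates from HepG2 cells pre-activated by IL-1beta plus TNF-alpha supplied JNK3; compounds were titrated.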
In general terms: Alpha assays give light when donor and acceptor beads are brought close together.

Assay [5] concerns the target Cytochrome P450 3A4 (Homo sapiens) (UniProt P08684). In words: qHTS Assay for Activators of Cytochrome P450 3A4 (AID 885). Further: nearly all actives have a fitted effect of over 65% in size. The essentials:
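Signal was normalized against complete inhibition by 57 uM ketoconazole. The reaction used 20nM CYP3A4 with 25uM Luciferin-PPXE, 10-min compound preincubation and a 60-min NADPH-supported step at RT.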
Background: qHTS replaces the single test concentration by a dilution series.

Assay [6] can be described thus: qHTS Assay for Lipid Storage Modulators (AID 1519; calls by dose curve; further: potency means the concentration at half of the fitted maximal effect; on activity change, negative = inhibition: on the % scale 0 is the no-effect control and ±100 the full control effect). Conditions: Drosophila S3 cells, BODIPY lipid droplet/cell ratio, laser cytometry, cells loaded with oleic acid. The procedure, abridged:
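Cells seeded at 5,000 per well were treated with compounds over a concentration series and loaded with oleic acid (400 uM, as added). Lipid droplet fluorescence (488 nm excitation, 500-530 nm channel) was read by laser-scanning cytometry and normalized to 20 uM Triacsin C.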

Assay [7] concerns the target Ubiquitin carboxyl-terminal hydrolase 1 (Homo sapiens) (UniProt O94782). In words: Inhibitors of USP1/UAF1: Pilot qHTS (AID 504865).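 Further: rhodamine fluorescence freed from ubiquitin-rhodamine substrate followed over time; top concentration of the series differs between compounds; on the % scale 0 is the no-effect control and ±100 the full control effect; nearly all actives have a fitted effect of over 35% in size.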 The essentials: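 In 50mM HEPES pH 7.8 containing 0.5mM EDTA, 1mM TCEP, 0.1 mg/ml BSA and 0.01% Tween-20, 1nM USP1/UAF1 is exposed to compound for 15 min, then Ub-Rho (150nM final) is added and fluorescence is read over time.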
For assay [8], the target named is Cytochrome P450 3A4 (Homo sapiens) (UniProt P08684). In words: qHTS Assay for Inhibitors and Substrates of Cytochrome P450 3A4 (AID 884). Further: nearly all actives have a fitted effect of over 50% in size. Further: potency means the concentration at half of the fitted maximal effect. On activity change, negative = inhibition: on the % scale 0 is the no-effect control and ±100 the full control effect. The procedure, abridged: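 20 nM human CYP3A4 with 25 uM Luciferin-PPXE (at KM) in 200 mM KPO4, preincubated 10 min with compound; NADPH regeneration started a 60 min RT reaction. Luciferin detected by luminescence, normalized to 57 uM ketoconazole as full inhibition.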
Chain of Cytochrome P450 3A4 (Homo sapiens) (P08684 whole entry, looked up): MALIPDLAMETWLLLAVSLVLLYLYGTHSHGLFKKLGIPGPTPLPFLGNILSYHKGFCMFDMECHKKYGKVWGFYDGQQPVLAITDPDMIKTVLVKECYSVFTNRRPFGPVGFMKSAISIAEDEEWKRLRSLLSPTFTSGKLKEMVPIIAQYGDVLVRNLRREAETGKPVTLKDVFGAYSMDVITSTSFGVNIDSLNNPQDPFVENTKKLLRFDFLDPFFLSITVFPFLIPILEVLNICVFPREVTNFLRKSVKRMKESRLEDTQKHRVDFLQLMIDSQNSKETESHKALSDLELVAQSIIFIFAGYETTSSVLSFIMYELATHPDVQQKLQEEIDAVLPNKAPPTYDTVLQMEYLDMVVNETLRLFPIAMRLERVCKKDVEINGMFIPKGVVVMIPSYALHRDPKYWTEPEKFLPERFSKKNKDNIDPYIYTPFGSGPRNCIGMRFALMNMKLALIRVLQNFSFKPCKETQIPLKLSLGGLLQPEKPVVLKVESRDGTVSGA

Assay [9] is described as follows: Confirmation and Secondary Assay for Modulators of Hemoglobin Beta Chain Splicing at IVS2 654 locus (AID 910).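 Further: per-well total GFP intensity by laser scanning cytometry after 2-day treatment; % of control where 0% means no effect.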 The procedure, abridged: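 HeLa cells stably carrying EGFP interrupted by mutant beta-globin IVS2-654 intron (CMV-driven) were treated with compound for 2 days at 37C; corrected splicing was scored as total peak GFP intensity per well (488 nm excitation, 500-520 nm emission).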

Assay [10] is described as follows: Confirmation and Secondary Assay for Modulators of Hemoglobin Beta Chain Splicing at IVS2 705 locus (AID 930).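 Further: HeLa cells stably expressing the EGFP-705 splicing reporter; GFP fluorescence per well restored by corrected splicing of the IVS2-705 intron in EGFP; % of control where 0% means no effect.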 The essentials:
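Per-well GFP, captured at 1 x 8 µm resolution with 488 nm excitation, served as the read-out for HeLa EGFP-705 cells incubated 2 days with test compound versus DMSO.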

Assay [11] addresses ATP-dependent 6-phosphofructokinase (Trypanosoma brucei brucei) (UniProt O15648). Kind of assay: qHTS Assay to Find Inhibitors of T. brucei phosphofructokinase: hit validation (AID 492961).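 Further: luminescence reports ADP formed as PFK phosphorylates fructose-6-phosphate with ATP; on the % scale 0 is the no-effect control and ±100 the full control effect.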 The procedure, abridged: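 PFK 1.25 nM, F6P 0.5 mM, ATP 0.1 mM, MgCl2 5 mM, 0.1 M TEA pH 8.0, Tween20 0.01%, BSA 0.1%; 45 min RT. ADP-Glo two-step detection, luminescence. qHTS titration; curve fitting with curve-class categorization.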

Assay [12] deals with Luciferin 4-monooxygenase (Photinus pyralis) (UniProt P08659). In words: Biochemical firefly luciferase enzyme assay for NPC (AID 624030).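 Further: purified P. pyralis luciferase at 10 nM with luciferin and ATP substrate; 0% = DMSO and -100% = full luciferase inhibition by PTC124 control; nearly all actives have a fitted effect of over 70% in size.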 The essentials:
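Counter-screen for direct inhibition of the luciferase enzyme by approved-drug library compounds, run at 10 nM enzyme in 50 mM Tris acetate (final). Luminescence was read within 5 min of enzyme-buffer addition and normalized to PTC124 versus DMSO (0%).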

The target in assay [13] is DNA dC->dU-editing enzyme APOBEC-3G (Homo sapiens) (UniProt Q9HC16). In words: qHTS for inhibitors of Vif-A3G interactions: Validation (AID 588379). Further: 0% is about no effect. The procedure, abridged: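 HeLa cells stably expressing Vif and A3G-eYFP, 700 cells/well, incubated overnight at 37 deg C, then exposed to compound overnight at 37 deg C. Inhibition of Vif-mediated degradation read as increased yellow fluorescence (Ex 488/Em 500-530) by laser-scanning cytometry.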
Chain of DNA dC->dU-editing enzyme APOBEC-3G (Homo sapiens) (Q9HC16 whole entry, looked up): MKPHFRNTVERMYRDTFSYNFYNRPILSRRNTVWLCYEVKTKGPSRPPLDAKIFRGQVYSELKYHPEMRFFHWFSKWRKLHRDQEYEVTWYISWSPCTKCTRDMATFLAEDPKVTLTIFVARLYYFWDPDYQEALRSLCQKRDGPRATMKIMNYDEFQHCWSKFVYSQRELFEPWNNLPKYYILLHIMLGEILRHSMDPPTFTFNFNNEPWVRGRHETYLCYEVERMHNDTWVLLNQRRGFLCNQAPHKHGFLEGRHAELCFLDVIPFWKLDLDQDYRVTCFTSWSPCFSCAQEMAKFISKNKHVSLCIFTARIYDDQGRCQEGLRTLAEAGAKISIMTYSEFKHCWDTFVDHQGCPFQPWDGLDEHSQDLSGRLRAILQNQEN

Assay [14] can be described thus: qHTS profiling for inhibitors of Plasmodium falciparum proliferation (AID 504749).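 Further: 0% = DMSO vehicle and full inhibition = artemisinin control; nearly all actives have a fitted effect of over 60% in size.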 Conditions: P. falciparum in erythrocytes, SYBR Green DNA, 72 h, at 28.7 µM (top of the series). The procedure, abridged:
(§1)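 Parasite proliferation within erythrocytes, 72 h exposure. Endpoint: SYBR Green I fluorescence after overnight lysis at room temperature. Controls: 0.29 uM artemisinin, DMSO.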

A further assay relates to AS120. The description is as above. Conditions: P. falciparum in erythrocytes, SYBR Green DNA, 72 h; series mostly up to 28.7 µM. The procedure, abridged:
as §1

For the next assay, the system named is ATS189. The assay is described as above. Conditions: P. falciparum in erythrocytes, SYBR Green DNA, 72 h; series mostly up to 28.7 µM. The essentials: as §1
The next assay deals with CP247. The assay is described as above. Conditions: P. falciparum in erythrocytes, SYBR Green DNA, 72 h; series mostly up to 28.7 µM. The essentials:
as §1

A further assay concerns CP269. The description is as above. To be noted: P. falciparum in erythrocytes, SYBR Green DNA, 72 h; series mostly up to 28.7 µM. The procedure, abridged: as §1
The subject of the next assay is ECU. The description is as above. To be noted: P. falciparum in erythrocytes, SYBR Green DNA, 72 h; series mostly up to 28.7 µM. The procedure, abridged:
as §1

The next assay relates to TAB109. Described as above. To be noted: P. falciparum in erythrocytes, SYBR Green DNA, 72 h; series mostly up to 12.8 µM. The essentials:
as §1

Where [15] appears, read: measured here: cell count channel max response.
[16] abbreviates: measured here: lipid channel max response.

Records with an inconclusive call do not appear. Calls of active or inactive are those of the source. Unless noted, the call rests on the fitted dose curve; in most records, active means well fitted curve in the direction sought with a large enough effect; inconclusive means small, poorly fitted or top-dose-only effect, or another doubt; inactive means no such curve, though single readings can be large; an effect the other way counts as inactive or inconclusive.

Chain of Ubiquitin carboxyl-terminal hydrolase 1 (Homo sapiens) (O94782 whole entry, looked up): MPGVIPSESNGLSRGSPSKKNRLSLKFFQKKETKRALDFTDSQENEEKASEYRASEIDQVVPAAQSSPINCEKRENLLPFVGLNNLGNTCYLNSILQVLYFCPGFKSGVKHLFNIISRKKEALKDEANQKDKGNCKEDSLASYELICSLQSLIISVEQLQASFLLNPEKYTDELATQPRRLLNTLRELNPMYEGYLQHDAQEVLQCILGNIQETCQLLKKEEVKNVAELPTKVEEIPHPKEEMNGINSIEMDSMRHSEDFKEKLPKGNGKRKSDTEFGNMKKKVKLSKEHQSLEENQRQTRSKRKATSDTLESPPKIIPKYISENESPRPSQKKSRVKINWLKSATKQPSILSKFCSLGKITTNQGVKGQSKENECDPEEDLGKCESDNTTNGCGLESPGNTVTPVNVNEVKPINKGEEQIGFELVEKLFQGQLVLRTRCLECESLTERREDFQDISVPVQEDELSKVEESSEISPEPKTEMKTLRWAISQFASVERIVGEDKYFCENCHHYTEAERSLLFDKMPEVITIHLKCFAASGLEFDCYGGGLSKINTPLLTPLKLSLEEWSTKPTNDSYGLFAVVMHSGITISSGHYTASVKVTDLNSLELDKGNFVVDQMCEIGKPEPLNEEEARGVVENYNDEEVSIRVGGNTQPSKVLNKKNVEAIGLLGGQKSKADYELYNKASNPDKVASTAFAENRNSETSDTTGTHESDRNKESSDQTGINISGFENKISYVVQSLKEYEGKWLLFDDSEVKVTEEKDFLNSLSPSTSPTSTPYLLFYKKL
Chain of Cytochrome P450 1A2 (Homo sapiens) (P05177 whole entry, looked up): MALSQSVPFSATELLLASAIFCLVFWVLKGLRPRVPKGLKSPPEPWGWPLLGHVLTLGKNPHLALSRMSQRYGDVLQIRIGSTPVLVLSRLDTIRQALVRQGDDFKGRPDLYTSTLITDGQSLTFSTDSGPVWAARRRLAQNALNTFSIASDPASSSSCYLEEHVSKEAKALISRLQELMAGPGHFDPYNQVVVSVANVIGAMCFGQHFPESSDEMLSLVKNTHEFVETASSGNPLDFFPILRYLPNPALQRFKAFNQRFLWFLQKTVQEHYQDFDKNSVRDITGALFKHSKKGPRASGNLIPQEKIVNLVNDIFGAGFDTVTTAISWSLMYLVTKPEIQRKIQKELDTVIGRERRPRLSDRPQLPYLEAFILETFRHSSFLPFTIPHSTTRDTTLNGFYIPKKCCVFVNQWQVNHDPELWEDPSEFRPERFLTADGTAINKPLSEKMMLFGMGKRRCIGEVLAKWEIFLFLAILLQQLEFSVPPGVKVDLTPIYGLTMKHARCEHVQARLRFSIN
Chain of Luciferin 4-monooxygenase (Photinus pyralis) (P08659 whole entry, looked up): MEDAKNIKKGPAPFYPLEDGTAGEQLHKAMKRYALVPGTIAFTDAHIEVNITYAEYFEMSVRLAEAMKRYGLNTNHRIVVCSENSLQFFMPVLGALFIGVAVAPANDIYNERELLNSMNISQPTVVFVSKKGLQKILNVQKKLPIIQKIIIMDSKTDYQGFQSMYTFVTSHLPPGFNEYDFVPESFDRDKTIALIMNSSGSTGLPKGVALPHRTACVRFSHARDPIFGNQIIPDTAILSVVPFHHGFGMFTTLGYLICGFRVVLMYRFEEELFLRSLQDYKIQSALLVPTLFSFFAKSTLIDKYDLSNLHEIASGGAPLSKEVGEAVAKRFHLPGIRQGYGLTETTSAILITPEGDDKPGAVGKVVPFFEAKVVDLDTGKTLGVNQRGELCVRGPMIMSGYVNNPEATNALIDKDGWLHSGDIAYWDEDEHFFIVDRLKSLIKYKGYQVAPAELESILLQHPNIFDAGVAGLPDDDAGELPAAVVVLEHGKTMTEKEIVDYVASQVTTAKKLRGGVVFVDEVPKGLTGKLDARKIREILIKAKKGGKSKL
Chain of ATP-dependent 6-phosphofructokinase (Trypanosoma brucei brucei) (O15648 whole entry, looked up): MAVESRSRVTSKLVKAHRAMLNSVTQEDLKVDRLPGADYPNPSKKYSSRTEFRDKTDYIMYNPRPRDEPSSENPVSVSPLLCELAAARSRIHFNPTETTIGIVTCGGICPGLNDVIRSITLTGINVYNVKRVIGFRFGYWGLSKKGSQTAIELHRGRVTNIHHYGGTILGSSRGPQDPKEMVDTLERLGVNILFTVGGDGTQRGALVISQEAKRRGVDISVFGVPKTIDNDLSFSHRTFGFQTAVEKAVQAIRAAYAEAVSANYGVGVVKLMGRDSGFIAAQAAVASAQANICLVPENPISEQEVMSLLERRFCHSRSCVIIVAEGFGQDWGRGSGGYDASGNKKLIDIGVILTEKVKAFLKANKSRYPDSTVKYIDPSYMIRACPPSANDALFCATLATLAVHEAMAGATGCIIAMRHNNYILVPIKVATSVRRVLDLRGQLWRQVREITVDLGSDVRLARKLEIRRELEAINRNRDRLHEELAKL

Consider `C[C@@H]1O[C@H](O[C@@H]2CC[C@@]3(C=O)[C@H]4CC[C@@]5(C)[C@@H](C6=CC(=O)OC6)CC[C@@]5(O)[C@@H]4CC[C@]3(O)C2)C[C@H](O)[C@@H]1O`, for which the Potency entry in [1], in assay [5] and in assay [7] was “inactive” throughout. In addition, the Potency in assay [2] and in [3] was > 20.6 µM (inactive) in each case. In addition, the result in assay [4] was inactive. Further, the activity change, negative = inhibition in assay [6] (at 25.7 µM (top of the series)) was -0.93% (inactive). Also, the results for the max response in [6] (setting [15]) and in assay [6] (setting [16]) were -14.4% and -15.6%, respectively.

Consider `COc1ccc(C(=O)OC2C[C@H]3CC[C@@H](C2)N3C)cc1OC` (some centres undefined), for which the Potency entry in assay [1] and in [7] was “inactive” in each case. Further, the Potency in [2] and in assay [3] was > 20.6 µM (inactive) in each case. Further, the result in [4] was inactive. Besides, in [6] (at 25.7 µM (top of the series)), the activity change, negative = inhibition was 0.262% (inactive). The max response in assay [6] (setting [15]) was -3.69%; in [6] (setting [16]), -3.27%.

As to `CC(C)CC(CN)CC(=O)O` (centres undefined), the Potency result in assay [8], in assay [9], in assay [10], in assay [11] and in [12] was “inactive” throughout. Also, the activity change, negative = inhibition in [6] (at 57.5 µM (top of the series)) is 8.71% (inactive). Further, the values for the max response in assay [6] (setting [15]) and in [6] (setting [16]) were 14.3% and 26.2%, respectively.

As for `COc1cc2c(c(OC)c1OC)-c1ccc(OC)c(=O)cc1C(NC(C)=O)CC2` (centres undefined), the activity change, negative = inhibition in [6] (at 57.5 µM (top of the series)) is 7.05% (inactive). In addition, the max response amounted to 10.2% in [6] (setting [15]) and 20.2% in assay [6] (setting [16]). Further, in [7], the Potency entry was “inactive”.

`COP(=S)(OC)Oc1ccc([N+](=O)[O-])cc1`: the outcome in assay [4] was inactive. In addition, the Potency in assay [8] is 3.98 µM (active); in assay [6] it was 22.4 µM (active). Also, the Potency result in assay [5] and in assay [9] was “inactive” throughout. In addition, the max response in assay [6] (setting [15]) was 19.5%; in assay [6] (setting [16]), -54.1%.

For the molecule `CCCCCCCCCc1ccc(O)cc1`, the call in assay [4] was inactive. The Potency result in assay [5] and in assay [10] was “inactive” throughout. Further, the activity change, negative = inhibition in [6] (at 57.5 µM (top of the series)) is 4.47% (inactive). For the same molecule, the max response stood at 4.78% in assay [6] (setting [15]) and 11% in assay [6] (setting [16]).

Turning to `CN1[C@@H]2CC(OC(=O)[C@H](CO)c3ccccc3)C[C@@H]1[C@H]1O[C@H]12` (some centres undefined), the activity change, negative = inhibition in assay [6] (at 57.5 µM (top of the series)) is 4.98% (inactive). The max response was -8.42% in assay [6] (setting [15]) and -4.12% in [6] (setting [16]). In assay [7], the Potency entry is “inactive”.

For `CN1[C@@H]2CC[C@H]1CC(O)C2` (some centres undefined), the molecule was classed as inactive in [4]. Besides, the activity change, negative = inhibition in assay [6] (at 25.7 µM (top of the series)) was -5.91% (inactive). For the same molecule, the max response was -19.1% in assay [6] (setting [15]) and -25.1% in [6] (setting [16]). For the same molecule, in [7], the Potency entry is “inactive”.

Take `C=C1CC[C@H](O)C/C1=C/C=C1\CCC[C@]2(C)[C@H]1CC[C@H]2[C@@H](C)CCCC(C)C`: the activity change, negative = inhibition in assay [6] (at 25.7 µM (top of the series)) was 0.847% (inactive). Further, the max response in assay [6] (setting [15]) was found to be 8.85%; in assay [6] (setting [16]), 12%. For the same molecule, the Potency entry in [7] is “inactive”.

Consider `C/C=C/c1ccc2c(c1)OCO2`, for which the result in assay [4] and in assay [13] was inactive. Also, the Potency result in assay [5], in assay [10] and in assay [7] was “inactive” throughout. Moreover, in [6] (at 57.5 µM (top of the series)), the activity change, negative = inhibition is 7.07% (inactive). For the same molecule, the values for the max response in assay [6] (setting [15]) and in [6] (setting [16]) were 10.4% and 20.9%, respectively.

Regarding `CC([C@H](O)c1ccccc1)N(C)C` (some centres undefined), the Potency result (in assay [8]; in assay [10]; in assay [11]; in [7]; in [12]; in the assay on AS120) was “inactive” in each case. In addition, the Potency result with ATS189, in the assay on CP247, in the assay with CP269, in the assay with ECU and in the assay on TAB109 was “inactive” in each case. Also, the activity change, negative = inhibition in [6] (at 57.5 µM (top of the series)) is 4.16% (inactive). The max response was 14.6% in assay [6] (setting [15]) and 17.5% in assay [6] (setting [16]). Moreover, the activity, negative = inhibition was 3.7% (inactive) in assay [14] (parasite line A) and -27.1% (inactive) in assay [14] (parasite line B).
